PubChem BioAssay (EPA / NIEHS)
Calls of active or inactive are those of the source. How the source made its calls: active means hit-call score of the fitted dose curve at least 0.9, where 1 is the maximum; inactive means score below 0.9.

What follows are compounds tested on Urokinase-type plasminogen activator receptor (uPAR), PLAUR (gene 5329) (assay: BSK_4H_uPAR: BioMAP Diversity Plus: 4H Assay for Urokinase-type plasminogen activator receptor (uPAR) Biomarker Activity (AID 2283030)). Settings: primary human endothelial cells (HUVEC); actives raise or lower the signal.
Outline: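 HUVEC, 24 h post-dose; uPAR by ELISA; bidirectional fit vs DMSO baseline.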
For `CCOC(=O)COc1ccc2c(c1)CC(NCC(O)c1cccc(Cl)c1)CC2` (configuration not stated), the AC50 was 28.7 µM (active).
In the case of `O=C1OC(=O)C2C3C=CC(C3)C12` (configuration not stated), the outcome is reported as “inactive”.
In the case of `O=P(OC(CCl)CCl)(OC(CCl)CCl)OC(CCl)CCl`, the outcome is reported as “inactive”.
`CCCCCCCCCCCCCCCO` was tested, and the outcome was “inactive”.
With `COCCOCCOCCOC` the outcome was “inactive”.
In the case of `CC(C)=CCCC(C)CCO` (configuration not stated), the outcome is reported as “inactive”.
`C1=CCCC=CCCC=CCC1` was tested, and the outcome was “inactive”.
With `CC[C@H]1CC[C@H](NCc2cc3c(cc2OC)[C@H]2C[C@H]2C(=O)N3C)[C@H](c2ccccc2)N1` the outcome was “inactive”.
In the case of `O=C(CCCCCCCCc1cccnc1)N1CCC(C=C(c2ccccc2)c2ccccc2)CC1`, the AC50 is reported as 11.2 µM (active).
In the case of `CC(C)(O)c1coc(S(=O)(=O)NC(=O)Nc2c3c(cc4c2CCC4)CCC3)c1`, the outcome is reported as “inactive”.
`CCN(C(=O)c1cc(C)cc(OC[C@H](C)Nc2ccncc2)c1)C(C)C` was tested, and the outcome was “inactive”.
`Cc1ccc(S(=O)(=O)O)cc1C` was tested, and the outcome was “inactive”.
With `CNS(=O)(=O)c1cc(C(=O)N2CCC(CCN3C4CCC3CC(n3c(C)nc5ccccc53)C4)(c3cccc(F)c3)CC2)c(Cl)cc1F` (configuration not stated) the AC50 was 0.148 µM (active).
`CCCCC(CC)COC(=O)CCCCCCCCC(=O)OCC(CC)CCCC` (configuration not stated) was tested, and the outcome was “inactive”.
In the case of `O=C(NS(=O)(=O)/C=C/c1ccccc1)c1ccc(F)cc1Cl`, the outcome is reported as “inactive”.
For `CCOc1cccc(-n2cc(C(=O)N3CCN(c4cc(C(=O)O)c5ccccc5c4)CC3)nc2-c2ccc(C)cc2)c1`, the AC50 was 12.7 µM (active).
`O=C(OC[C@H]1O[C@@H](OC(=O)c2cc(O)c(O)c(OC(=O)c3cc(O)c(O)c(O)c3)c2)[C@H](OC(=O)c2cc(O)c(O)c(OC(=O)c3cc(O)c(O)c(O)c3)c2)[C@@H](OC(=O)c2cc(O)c(O)c(OC(=O)c3cc(O)c(O)c(O)c3)c2)[C@@H]1OC(=O)c1cc(O)c(O)c(OC(=O)c2cc(O)c(O)c(O)c2)c1)c1cc(O)c(O)c(OC(=O)c2cc(O)c(O)c(O)c2)c1` was tested, and the AC50 was 3.15 µM (active).
